From PubChem BioAssay (NCATS) come the findings set out here.

Results filed as inconclusive are left out. Values without a mark were called inactive. Active and inactive are the calls of the source. Unless noted, the call rests on the fitted dose curve; in most records, active means well fitted curve in the direction sought with a large enough effect; inconclusive means small, poorly fitted or top-dose-only effect, or another doubt; inactive means no such curve, though single readings can be large; an effect the other way counts as inactive or inconclusive.

Test [1] has as its target Cytochrome P450 2D6 (Homo sapiens) (UniProt P10635). The test can be described thus: Cytochrome P450 family 2 subfamily D member 6 (CYP2D6) small molecule antagonists: luciferase biochemical (cell-free) qHTS assay (AID 1645840; active means well fitted curve in the direction sought with a large enough effect in the repeat runs; an effect the other way counts as inactive or inconclusive; further: nearly all actives have a fitted effect of over 55% in size; further: potency means the concentration at half of the fitted maximal effect; on activity change, negative = inhibition: series mostly up to about 57 µM; on the % scale 0 is the no-effect control and ±100 the full control effect). In a few lines:
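P450-Glo CYP2D6 system: proluciferin substrate converted by enzyme to luciferin, read by luminescence proportional to activity. Enzyme-substrate mix with compound 10 min at room temperature, then NADPH regeneration 1 h before detection reagent.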

For test [2], the target named is Cytochrome P450 2C9 (Homo sapiens) (UniProt P11712). The test can be described thus: Cytochrome P450 family 2 subfamily C member 9 (CYP2C9) small molecule antagonists: luciferase biochemical (cell-free) qHTS assay (AID 1645842; active means well fitted curve in the direction sought with a large enough effect in the repeat runs; an effect the other way counts as inactive or inconclusive; further: nearly all actives have a fitted effect of over 55% in size; further: potency means the concentration at half of the fitted maximal effect; on activity change, negative = inhibition: series mostly up to about 57 µM; on the % scale 0 is the no-effect control and ±100 the full control effect). In a few lines:
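P450-Glo CYP2C9 system: proluciferin substrate with enzyme in mix containing 0.4% BSA, 10 min at room temperature, then NADPH regeneration solution added and incubated 1 h at 37C. Detection reagent stopped reaction; luminescence read after 20 min as RLU.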
Background: qHTS replaces the single test concentration by a dilution series.

The nature of test [3]: Primary qHTS for inhibitors of nuclear receptor binding SET domain protein 2 (NSD2) in an isogenic RCH-ACV NSD2 p.E1099K mutant (9B) (AID 1645876). Further: nearly all actives have a fitted effect of over 70% in size. Further: potency means the concentration at half of the fitted maximal effect.
Test [4] in a line: Primary qHTS for inhibitors of nuclear receptor binding SET domain protein 2 (NSD2) in an RCH-ACV wild type WT cells (2C) (AID 1645877). Further: nearly all actives have a fitted effect of over 70% in size. Further: potency means the concentration at half of the fitted maximal effect.
Test [5] has as its target Rap guanine nucleotide exchange factor 3 (Homo sapiens) (UniProt O95398). Kind of test: Confirmatory qHTS for antagonist of cAMP-regulated guanine nucleotide exchange factor 3 (EPAC1) (AID 1645880).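 Further: plate controls were DMSO only for no effect and full effect of the ATA control for full effect; nearly all actives have a fitted effect of over 55% in size.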 In a few lines: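 Released BODIPY-GDP fluoresces less than Rap1-bound BODIPY-GDP; the signal is followed at 480/540 nm at 5-min intervals over 30 min, after 5 min at room temperature. Reactions contain 100 nM EPAC1, 250 nM RAP1B-BODIPY-GDP and 50 uM GDP; results are normalized to ATA and DMSO.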

The target of test [6] is Rap guanine nucleotide exchange factor 4 (Homo sapiens) (UniProt Q8WZA2). Kind of test: Confirmatory qHTS for antagonist of cAMP-regulated guanine nucleotide exchange factor 4 (EPAC2) (AID 1645885). Further: on the % scale 0 is the no-effect control and ±100 the full control effect; nearly all actives have a fitted effect of over 25% in size.
Sequence of Rap guanine nucleotide exchange factor 4 (Homo sapiens) (Q8WZA2 whole entry, looked up): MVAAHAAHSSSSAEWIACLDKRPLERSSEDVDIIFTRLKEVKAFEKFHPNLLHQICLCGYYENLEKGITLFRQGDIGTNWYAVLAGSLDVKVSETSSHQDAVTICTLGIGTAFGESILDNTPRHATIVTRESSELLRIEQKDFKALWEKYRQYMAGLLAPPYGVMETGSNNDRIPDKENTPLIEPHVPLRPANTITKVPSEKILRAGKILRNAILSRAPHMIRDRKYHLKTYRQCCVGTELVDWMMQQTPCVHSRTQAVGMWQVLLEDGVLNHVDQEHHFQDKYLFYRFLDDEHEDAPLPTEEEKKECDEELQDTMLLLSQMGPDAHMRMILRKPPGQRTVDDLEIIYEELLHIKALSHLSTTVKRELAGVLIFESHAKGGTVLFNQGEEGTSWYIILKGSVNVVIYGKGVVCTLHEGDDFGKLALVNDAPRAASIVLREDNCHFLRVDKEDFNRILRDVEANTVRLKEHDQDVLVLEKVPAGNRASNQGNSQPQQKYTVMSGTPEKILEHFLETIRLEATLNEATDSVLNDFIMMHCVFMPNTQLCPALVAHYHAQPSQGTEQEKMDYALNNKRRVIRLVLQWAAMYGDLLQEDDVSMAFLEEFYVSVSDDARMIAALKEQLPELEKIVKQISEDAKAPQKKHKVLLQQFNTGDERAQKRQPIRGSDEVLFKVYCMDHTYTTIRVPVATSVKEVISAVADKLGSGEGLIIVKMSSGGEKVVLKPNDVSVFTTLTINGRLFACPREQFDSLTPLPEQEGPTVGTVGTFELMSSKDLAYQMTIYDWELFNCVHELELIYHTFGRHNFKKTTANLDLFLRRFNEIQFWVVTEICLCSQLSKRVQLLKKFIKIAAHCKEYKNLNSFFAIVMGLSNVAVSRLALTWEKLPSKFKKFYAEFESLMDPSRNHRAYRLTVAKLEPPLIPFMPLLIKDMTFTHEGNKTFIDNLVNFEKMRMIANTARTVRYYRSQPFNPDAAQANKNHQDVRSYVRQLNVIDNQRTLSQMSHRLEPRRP

Sequence of Cytochrome P450 2C9 (Homo sapiens) (P11712 whole entry, looked up): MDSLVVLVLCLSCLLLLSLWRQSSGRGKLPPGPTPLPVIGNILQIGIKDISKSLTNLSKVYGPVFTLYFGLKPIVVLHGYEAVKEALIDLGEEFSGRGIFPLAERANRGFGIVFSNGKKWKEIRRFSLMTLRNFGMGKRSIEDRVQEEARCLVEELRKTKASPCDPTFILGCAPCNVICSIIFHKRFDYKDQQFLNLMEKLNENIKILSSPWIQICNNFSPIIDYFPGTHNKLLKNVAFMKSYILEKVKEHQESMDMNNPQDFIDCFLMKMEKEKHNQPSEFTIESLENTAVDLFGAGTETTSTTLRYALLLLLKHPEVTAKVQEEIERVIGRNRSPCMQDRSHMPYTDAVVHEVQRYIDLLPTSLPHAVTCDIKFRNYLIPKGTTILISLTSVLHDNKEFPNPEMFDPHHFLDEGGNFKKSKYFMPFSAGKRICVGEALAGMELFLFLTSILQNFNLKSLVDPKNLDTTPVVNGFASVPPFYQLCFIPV
Sequence of Cytochrome P450 2D6 (Homo sapiens) (P10635 whole entry, looked up): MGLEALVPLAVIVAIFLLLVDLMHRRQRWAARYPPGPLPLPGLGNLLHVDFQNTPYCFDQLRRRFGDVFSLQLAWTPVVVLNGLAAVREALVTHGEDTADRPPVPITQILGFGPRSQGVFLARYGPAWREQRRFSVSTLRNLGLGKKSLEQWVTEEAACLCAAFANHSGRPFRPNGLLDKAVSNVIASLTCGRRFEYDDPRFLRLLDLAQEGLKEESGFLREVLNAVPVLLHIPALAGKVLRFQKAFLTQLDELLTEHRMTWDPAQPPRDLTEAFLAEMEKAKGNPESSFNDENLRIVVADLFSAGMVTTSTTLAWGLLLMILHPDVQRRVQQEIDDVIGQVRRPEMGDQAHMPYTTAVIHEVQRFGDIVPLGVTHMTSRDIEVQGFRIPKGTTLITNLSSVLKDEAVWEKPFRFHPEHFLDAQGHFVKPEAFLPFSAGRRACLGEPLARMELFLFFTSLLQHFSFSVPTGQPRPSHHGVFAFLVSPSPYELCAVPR
Sequence of Rap guanine nucleotide exchange factor 3 (Homo sapiens) (O95398 whole entry, looked up): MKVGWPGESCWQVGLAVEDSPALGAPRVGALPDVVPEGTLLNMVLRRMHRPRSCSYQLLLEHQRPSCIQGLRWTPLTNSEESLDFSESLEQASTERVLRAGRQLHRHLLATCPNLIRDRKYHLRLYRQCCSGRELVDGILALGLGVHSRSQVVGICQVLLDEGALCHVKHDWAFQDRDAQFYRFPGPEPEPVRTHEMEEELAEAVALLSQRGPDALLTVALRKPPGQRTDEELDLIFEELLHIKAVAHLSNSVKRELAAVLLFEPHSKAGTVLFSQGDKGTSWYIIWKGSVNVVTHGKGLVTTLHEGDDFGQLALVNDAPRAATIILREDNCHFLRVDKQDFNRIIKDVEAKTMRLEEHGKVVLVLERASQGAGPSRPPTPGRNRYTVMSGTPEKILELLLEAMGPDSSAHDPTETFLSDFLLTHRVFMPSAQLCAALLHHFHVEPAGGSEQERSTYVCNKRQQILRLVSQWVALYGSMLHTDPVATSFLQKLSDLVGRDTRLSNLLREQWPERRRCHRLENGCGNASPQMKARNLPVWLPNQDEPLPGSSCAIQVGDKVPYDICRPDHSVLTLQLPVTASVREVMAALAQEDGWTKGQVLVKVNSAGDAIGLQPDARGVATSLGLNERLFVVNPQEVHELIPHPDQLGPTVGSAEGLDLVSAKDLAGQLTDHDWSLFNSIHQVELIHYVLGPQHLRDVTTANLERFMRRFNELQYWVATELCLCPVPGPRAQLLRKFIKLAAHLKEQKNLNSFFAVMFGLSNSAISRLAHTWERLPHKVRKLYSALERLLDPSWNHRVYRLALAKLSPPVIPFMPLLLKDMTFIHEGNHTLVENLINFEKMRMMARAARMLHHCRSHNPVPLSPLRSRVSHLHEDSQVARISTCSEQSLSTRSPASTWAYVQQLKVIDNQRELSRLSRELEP

With `Cc1onc(-c2c(Cl)cccc2Cl)c1C(=O)N[C@@H]1C(=O)N2[C@@H]1SC(C)(C)[C@@H]2C(=O)O`, the Potency entry in test [1], in test [3] and in test [4] was “inactive” in each case. The Potency in test [2] is 20.4 µM (active).
Turning to `CCCCCCCCCCCCCCCC[N+](C)(C)CCN(Cc1ccc(OC)cc1)c1ncccn1`, the Potency in test [1] was 5.49 µM (active); in test [2] it was 24.5 µM (active); in test [3], 668 nM (active); in test [4], 750 nM (active).
Turning to `Nc1ccc(/C=C/c2ccc(N)cc2S(=O)(=O)O)c(S(=O)(=O)O)c1`, the figures for the activity change, negative = inhibition in test [1] and in test [2] were 18.7% [at 0.91 µM] and 13.7% [at 0.91 µM], respectively. Moreover, the outcome in test [3] and in test [4] was “inactive [at 0.588 µM]” throughout.
On to `NC(=O)CC[C@@H]1NC(=O)[C@H](Cc2ccccc2)NC(=O)[C@H](Cc2ccc(O)cc2)NC(=O)CCSSC[C@@H](C(=O)N2CCC[C@H]2C(=O)N[C@@H](CCCN=C(N)N)C(=O)NCC(N)=O)NC(=O)[C@H](CC(N)=O)NC1=O`, for which the Potency entry in test [1], in test [2], in test [3] and in test [4] was “inactive” throughout.
As for `C[n+]1c2cc(N)ccc2cc2ccc(N)cc21` (tested in a mixture with another compound), the Potency in test [1] is 11 µM (active); in test [3], 1500 nM (active); in test [4], 1190 nM (active). In addition, the Potency entry in test [2], in test [5] and in test [6] was “inactive” in each case.
For `O=S1(=O)c2cccc3cccc(c23)N1CCCN1CCN(c2ccc(F)cc2)CC1`, in test [1], the Potency is 3.47 µM (active). Moreover, the Potency result in test [2], in test [3] and in test [4] was “inactive” throughout.
Take `OC(CCN1CCCCC1)(c1ccccc1)c1ccccc1`: in test [1], the Potency was 0.617 µM (active). Moreover, the Potency entry in test [2], in test [3] and in test [4] was “inactive” in each case.
For the molecule `NC(=O)c1cc[n+](CC2=C(C(=O)[O-])N3C(=O)[C@@H](NC(=O)Cc4cccs4)[C@H]3SC2)cc1`, the Potency entry in test [1], in test [2], in test [3] and in test [4] was “inactive” throughout.
